# About 210 (0.4%) of roughly 52,000 sequences were called active.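 Rule for the calls: active = gene whose silencing raises cell survival under the drug, median off-target-corrected z-score across its silencing RNAs 2 or more; inactive = the rest.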 Many of the other results were omitted from the sample, so actives are more common in it than they were.
# Experiment: Resistance to Poly (ADP-Ribose) Polymerase inhibitor: Gene Identification via Genome-wide siRNA Screen
# Conditions: mouse BRCA2 R2336H ES cells, olaparib, CellTiter-Glo viability; stronger effect = higher value
# Procedure, shortened: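 Mouse BRCA2 R2336H ES cells were reverse-transfected with siRNA (20 nM final), treated at 48 h with 500 nM olaparib, and read by CellTiter-Glo after 72 h. Scores: MAD-based z per siRNA, median per gene, seed off-target correction.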
row,Sequence,z-score
1,GCUGGUGUCAUUAGACAGUTT against Npc1l1,-0.302 (inactive)
2,GGUUCUUUAAUAGAACAUGTT against Tyrp1,-0.207 (inactive)
3,GGCGCAUGUUUCCAGCAAUTT against Tbx18,1.87 (inactive)
4,GGAAAUACCCUGAUAGCCATT against 9430077C05Rik,-1.23 (inactive)
5,GGUUGACACAGAUGAAGAGTT against Rdh9,-0.356 (inactive)
6,GGACGUGUGGCUGUUGACATT against Sdc1,-2.23 (inactive)
7,GGAAGAGAGAUGGAAAAAATT against Gcnt1,-0.555 (inactive)
8,GCCAGAAUGGACUUGAGAATT against V1re6,-0.0714 (inactive)
9,GGCAAUUGUUUUUAGAGAGTT against 2610510J17Rik,0.946 (inactive)
10,GGAUAAUGGUAUCUACUUCTT against Cd79b,-0.408 (inactive)
11,GGAAAUCACCAGAGCUGAUTT against Atp6v0a2,1.56 (inactive)
12,CGAAGGACAAAAUAUCAGCTT against 4930517G15Rik,-0.16 (inactive)
13,GGAUAGCUGCCAACACUACTT against BC048937,-0.0419 (inactive)
14,GGCUUAUCAGUCCAUGAAGTT against BC022224,1.93 (inactive)
15,CCAAUUCUCGAAUCAUUGCTT against Olfr561,-0.382 (inactive)
16,GGAUCCAAGCAUUAUAGUGTT against LOC229512,-0.425 (inactive)
17,GGAUACAUUAAUUGUUUGGTT against AW011752,0.68 (inactive)
18,GGUCCCAGUGUCAUGUCUUTT against Cdipt,0.00151 (inactive)
19,GCGAACAGAAAAGACCAAUTT against Col4a5,1.11 (inactive)
20,GGAGUCAAGUCCACAUACATT against Usp47,-0.927 (active)
21,GGCCUUCAAUCACCUAGAGTT against Pde6g,2.23 (active)
22,GGAAGCAGAAUUGUAAAGATT against Bid3,2.41 (active)
23,GUUGAGGACUUCUUGCUGGTT against Cmar,-1.03 (inactive)
24,GGCCAGGAGAAGAAGAUACTT against E130014J05Rik,4.51 (active)
25,GCUCAUUCUUACCAAUCUCTT against 2210413P10Rik,-0.897 (inactive)
26,GCAUCUUCGAGGUUUCAAATT against BC006583,2.47 (inactive)
27,GGGUACAAUAUCCUUAAGUTT against D430033A06Rik,-0.51 (inactive)

row,Sequence,z-score
1,GCCAGGAUAUGGAUAUGCATT against 1520401A03Rik,1.47 (inactive)
2,GCAUUUUGACCCAAGUGUUTT against Foxq1,0.0651 (inactive)
3,GGGUUAUGUCUGUGGAGCUTT against Bcl2l2,1.54 (active)
4,GGAUGCUCUCUUAAAUGGATT against AI595338,-0.0806 (inactive)
5,GGCCAGCAGACUAUUUAUUTT against 1110021N07Rik,-1.57 (inactive)
6,GGAAAGUGUCACCAAGUUCTT against B230359F08Rik,-0.0496 (inactive)
7,CCUCGUUCCUAUCAUUAACTT against Sdccag8,0.858 (inactive)
8,GGAACGAGACUCAUCUUCUTT against Cic,1.35 (active)
9,GGAAAUGCUUCUGAGCUAGTT against 5830417C01Rik,0.677 (inactive)
10,GGGCAUAGAGUCUCAAACUTT against Ptger1,0.492 (inactive)
11,GGUGAUCCUCAUCAUCAGUTT against 2400010G15Rik,2.76 (active)
12,GGACUUGUGGCUGAAAACCTT against Slc22a7,0.176 (inactive)
13,CCCUAAAACCAAAUGUACATT against E130014J05Rik,6.23 (active)
14,GGAAAAGACGGGAGAUUUGTT against Mbldc1,0.0178 (inactive)
15,GGAAGAACUUUAAAAAUGCTT against Mic2l1,0.477 (inactive)
16,GGCCAAAUCAUGGAUGCAGTT against Comt,-1.72 (inactive)
17,GGUCUAUGUACUCGCCAAATT against Ptpns1,-0.633 (inactive)
18,GGUCCACGGUUACUAAAAATT against Klrd1,2.45 (active)
19,GGGCUAAAGUAUAUCCAUUTT against Mapk1,1.14 (active)
20,GCACAGUGGAUGCAAUCAGTT against Btbd1,0.346 (inactive)
21,GGAGUACGUUGACAUCAUCTT against Timp4,-1.01 (inactive)
22,GGACUUGGAAGUAAUUUUCTT against C230071H18Rik,2.75 (inactive)
23,CCAGUCCUACUUAGCAAAGTT against BC046404,1.34 (inactive)
24,GGCUUUGAUUGAACAUGAGTT against Lypla2,0.783 (inactive)
25,GGCAAAGAUCGCAUCUUAATT against Eif2c2,0.222 (inactive)
26,GGAAAGUUGUAUUUGAUGUTT against Nudt7,0.299 (inactive)
27,GCUUACAUCCAAGCCGUCUTT against 4931440B09Rik,1.71 (inactive)

row,Sequence,z-score
1,GGACAGAGCGUGCACUAGATT against Pqlc2,0.262 (inactive)
2,GGCAGAGAAAAGGACCUUUTT against 2400002F11Rik,-1.69 (inactive)
3,GGAGGAAGAAACAGAACCATT against A930021G21Rik,-2.36 (inactive)
4,GGAAGUCAGACAGAUUUAATT against Prss33,3.17 (active)
5,GGACCCAUGAGGUUAACUUTT against D15Ertd781e,-1.18 (inactive)
6,GGAGAUGGAGAAGUAGAUUTT against Abcf2,0.0903 (inactive)
7,GCCGGUUUCAGUUAAAGAGTT against Pccb,2.26 (inactive)
8,GACUCCCACUUACACUCUCTT against Olfr1312,-1.08 (inactive)
9,GGGAGCUCUAAAAAAAGUGTT against Olfr390,0.0742 (inactive)
10,GGAAGAAGAGCUCUUUAAATT against Acate2,0.108 (inactive)
11,GGAGAGGAAUGGUGUGUUATT against 4931428D14Rik,-0.16 (inactive)
12,CCUAAAUUCGGUUUGAAUCTT against Fath,2.74 (active)
13,GGAAAUUUUGGAGAUGAUATT against 5730444A13Rik,-0.496 (inactive)
14,CCUUAUUGGGUCAUAAGCATT against 2210403B10Rik,0.798 (inactive)
15,GGUACCUGUUUGUUUUACATT against Epb4.1l4b,5.02 (inactive)
16,GGCCAUCGAACUCAAUCUCTT against 2810002D13Rik,0.717 (inactive)
17,GCUGCAUCCGUAGAUGUUGTT against Fthfd,-0.992 (inactive)
18,CACUCUUGAUACAAAUGAGTT against Ifna6T,0.264 (inactive)
19,GGCUAGAGAAAUAGUGUUGTT against D6Ertd253e,-0.28 (inactive)
20,GGAUAUUGAACACUUCUUGTT against D330017J20Rik,1.25 (inactive)
21,GGCAUCUGUUAUUGAAGUGTT against Vit,0.771 (inactive)
22,CCAAAACAACCACAAGUAGTT against A930006D11,-2.39 (inactive)
23,GCAAGUGGUAAUGGUGACCTT against Tex15,-0.249 (inactive)
24,GCUUUACCUGCUCAGAAGCTT against Olfr520,0.553 (inactive)
25,GGAGGAAAAAAAGUGAAGATT against Zfp339,0.689 (inactive)
26,GUUGGUAAAGGUCCUUGCCTT against D17Wsu155e,-1.02 (inactive)
27,GGUACUAAACACCAACUCCTT against B230315M08Rik,1.28 (active)

row,Sequence,z-score
1,CCCACAAGGUUAAGAUAUATT against Col14a1,0.22 (inactive)
2,GCAACUAGCCUGUUCUAUCTT against AI325941,1.68 (inactive)
3,CCUUAAUAAACUAUGCUGCTT against 2810439M11Rik,-1.83 (inactive)
4,GGUGAAAUAGCUAAAUCAUTT against Usp15,-0.572 (active)
5,GCAAGAGUCUGCUACGACATT against Opn1sw,0.0796 (inactive)
6,CCUGAUAUAUGACUUUGGCTT against Ntf5,-0.0586 (inactive)
7,GGUAGCUAUCAAGGUCAUCTT against Hunk,-0.704 (inactive)
8,CCAUCAAGAGGUAUAAUCUTT against A930017E24Rik,-2.24 (inactive)
9,GCAUGCGCGCUACACUCUATT against Adamts5,0.75 (active)
10,GGGCUAUGUGCUCUUUUGUTT against Edg6,0.487 (inactive)
11,GGCGAUCUAUCACACUGUGTT against Chst7,1.39 (inactive)
12,GGACAAGUUUCAGUGACCCTT against Zdhhc9,-0.268 (inactive)
13,GCAAUGGUUGGUUCAAUAATT against 5730427C23Rik,-1.47 (inactive)
14,GUGAUGACUGAGCUUCUAATT against Olfr1446,-1.51 (inactive)
15,GCUACUAUUGUGUUCUGAATT against Drd1a,-0.386 (inactive)
16,GACUAGAACAACAGAAAGUTT against Vax2,1.24 (inactive)
17,CCCUUGGAGGAAGCUAACUTT against Pde2a,1.27 (active)
18,GGAUGAACAGGAGAAAGUCTT against Irak2,0.0975 (inactive)
19,GGAUCUAUAAGGACUACAUTT against Bmp7,-0.68 (inactive)
20,CGAUUUCAGCUUAAAGCACTT against Lmo3,1.44 (inactive)
21,CCCACUAAGAAACAAUCUATT against Gp1ba,0.484 (inactive)
22,GCCAAUGUAACCUUCAAAATT against Lypla1,0.603 (inactive)
23,GGAUGAAGAGAAAAAUUGATT against Slc20a1,2.96 (active)
24,GCACGAAGAACCACACAAGTT against 5830484A20Rik,-0.63 (inactive)
